# ± gives the standard deviation of the averaged measurements.
# Assays:
# Test in all cases: promoter activity interaction Z-score (Lux/OD deviation from empty-vector control); higher = stronger promoter induction by the compound
# [1] = system: E. coli BW25113 acrABp lux reporter
# Summary of the method: (§1)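 E. coli BW25113, as wild type or one of three single-gene deletion strains, carried low-copy luxCDABE promoter reporters and grew in 40 µl LB Lennox in 384-well plates at 37°C, with OD600 and luminescence read every 30 min for 12 h. Each compound was run at four 1:2 dilutions in biological duplicates, integration spanned 0–8 h for wild type and 1–9 h for deletion strains, and wells under 10% of the median growth value were dropped. The score is the Z-transformed residual of growth-normalised luminescence fitted against a control.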
# [2] = system: E. coli BW25113 micFp lux reporter
# Summary of the method: as §1
# [3] = system: E. coli BW25113 ompFp lux reporter
# Summary of the method: as §1
# [4] = 17 µg/ml, genetic background: wild type
# [5] = 17 µg/ml, genetic background: ΔmarA
# [6] = 17 µg/ml, genetic background: Δrob
# [7] = 17 µg/ml, genetic background: ΔsoxS
# [8] = 34 µg/ml, genetic background: wild type
# [9] = 34 µg/ml, genetic background: ΔmarA
# [10] = 34 µg/ml, genetic background: Δrob
# [11] = 34 µg/ml, genetic background: ΔsoxS
# [12] = 68.1 µg/ml, genetic background: wild type
# [13] = 68.1 µg/ml, genetic background: ΔmarA
# [14] = 68.1 µg/ml, genetic background: Δrob
# [15] = 68.1 µg/ml, genetic background: ΔsoxS
# [16] = 136.2 µg/ml, genetic background: wild type
# [17] = 136.2 µg/ml, genetic background: ΔmarA
# [18] = 136.2 µg/ml, genetic background: Δrob
# [19] = 136.2 µg/ml, genetic background: ΔsoxS
smiles,measurement,setting,value
C[C@]12CC[C@@H]3c4ccc(O)cc4CC[C@H]3[C@@H]1CC[C@@H]2O [Estradiol],promoter activity interaction Z-score,[1]; [4],0.298 ± 0.0088
same,promoter activity interaction Z-score,[1]; [5],-0.217 ± 0.5
same,promoter activity interaction Z-score,[1]; [6],-0.138 ± 0.15
same,promoter activity interaction Z-score,[1]; [7],-0.335 ± 0.57
same,promoter activity interaction Z-score,[1]; [8],0.101 ± 0.01
same,promoter activity interaction Z-score,[1]; [9],0.101 ± 1.4
same,promoter activity interaction Z-score,[1]; [10],-0.0321 ± 0.063
same,promoter activity interaction Z-score,[1]; [11],-0.0568 ± 0.0019
same,promoter activity interaction Z-score,[1]; [12],-0.0194 ± 0.39
same,promoter activity interaction Z-score,[1]; [13],1.6 ± 0.16
same,promoter activity interaction Z-score,[1]; [14],-0.247 ± 0.35
same,promoter activity interaction Z-score,[1]; [15],-0.0269 ± 0.066
same,promoter activity interaction Z-score,[1]; [16],0.225 ± 0.041
same,promoter activity interaction Z-score,[1]; [17],-0.22 ± 0.31
same,promoter activity interaction Z-score,[1]; [18],-0.28 ± 0.4
same,promoter activity interaction Z-score,[1]; [19],0.453 ± 0.73
same,promoter activity interaction Z-score,[2]; [4],0.105 ± 0.31
same,promoter activity interaction Z-score,[2]; [5],-0.0854 ± 0.0072
same,promoter activity interaction Z-score,[2]; [6],-0.132 ± 0.0023
same,promoter activity interaction Z-score,[2]; [7],-0.254 ± 0.061
same,promoter activity interaction Z-score,[2]; [8],-0.221 ± 0.34
same,promoter activity interaction Z-score,[2]; [9],-0.0642 ± 0.01
same,promoter activity interaction Z-score,[2]; [10],-0.194 ± 0.16
same,promoter activity interaction Z-score,[2]; [11],0.292 ± 0.13
same,promoter activity interaction Z-score,[2]; [12],0.178 ± 0.23
same,promoter activity interaction Z-score,[2]; [13],0.0617 ± 0.15
same,promoter activity interaction Z-score,[2]; [14],-0.166 ± 0.3
same,promoter activity interaction Z-score,[2]; [15],0.179 ± 0.19
same,promoter activity interaction Z-score,[2]; [16],0.028 ± 0.51
same,promoter activity interaction Z-score,[2]; [17],0.118 ± 0.11
same,promoter activity interaction Z-score,[2]; [18],-0.079 ± 0.16
same,promoter activity interaction Z-score,[2]; [19],0.578 ± 0.0079
same,promoter activity interaction Z-score,[3]; [4],0.501 ± 0.11
same,promoter activity interaction Z-score,[3]; [5],-0.126 ± 0.37
same,promoter activity interaction Z-score,[3]; [6],-0.146 ± 0.11
same,promoter activity interaction Z-score,[3]; [7],0.0169 ± 0.25
same,promoter activity interaction Z-score,[3]; [8],-0.603 ± 0.43
same,promoter activity interaction Z-score,[3]; [9],-0.0141 ± 0.44
same,promoter activity interaction Z-score,[3]; [10],-0.554 ± 0.48
same,promoter activity interaction Z-score,[3]; [11],-0.0316 ± 0.18
same,promoter activity interaction Z-score,[3]; [12],-0.329 ± 0.44
same,promoter activity interaction Z-score,[3]; [13],0.821 ± 0.84
same,promoter activity interaction Z-score,[3]; [14],-0.486 ± 0.4
same,promoter activity interaction Z-score,[3]; [15],-0.581 ± 0.16
same,promoter activity interaction Z-score,[3]; [16],-0.397 ± 0.85
same,promoter activity interaction Z-score,[3]; [17],-0.336 ± 0.37
same,promoter activity interaction Z-score,[3]; [18],-0.534 ± 0.93
same,promoter activity interaction Z-score,[3]; [19],-0.638 ± 0.074
